# Measured values: PubChem BioAssay AID2546 (National Center for Advancing Translational Sciences (NCATS), 2010)
# In all, about 310,000 compounds went through this assay and about 11,000 (3.5%) were called active. Not shown: some 8% with an inconclusive outcome. Calls come from the whole dose curve; as a rule, active = well fitted inhibition curve with a large enough effect; inconclusive = small, poorly fitted or top-dose-only effect, or effect the other way; inactive = flat fitted curve, though single readings scatter. Only a selection was taken, and actives are over-represented in it overall.
# Assay: VP16 counterscreen qHTS for inhibitors of ROR gamma transcriptional activity;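 note: Gal4-VP16 expression switched on by copper sulfate through the metallothionein promoter; nearly all actives have a fitted effect of over 50% in size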
# Conditions: Drosophila S2 Gal4-VP16 UAS-luciferase, luminescence, 20 h; series mostly up to 53.6 µM; activity, negative = inhibition: at the top concentration
# % is set by controls: 0 for no effect and ±100 for the full control effect; potency is the fitted concentration of half-maximal effect.
Compound,"activity, negative = inhibition",Potency
O=C(CSc1ccc(-c2ccco2)nn1)Nc1cccc(F)c1,-2.6% (inactive),–
CCCCCCn1cc(C(=O)O)c(=O)c2cc(F)c(N3CCCCC3)cc21,-9.72% (inactive),–
Brc1ccc2nc(N3CCCC3)sc2c1,-10.3% (inactive),–
Oc1cccc(/C=N/Nc2ccc(Cl)nn2)c1O,–,2.82 µM (active)
COC(=O)c1c(NC(=O)c2ccc(S(=O)(=O)N3CCOCC3)cc2)sc2c1CCN(C(C)C)C2,-1.8% (inactive),–
Cc1cccc(OCC(=O)NCC(=O)N/N=C/c2ccc(N(C)C)cc2)c1,-0.208% (inactive),–
COCCCNC(=S)NC(=O)c1ccc([N+](=O)[O-])cc1,–,17.8 µM (active)
CCOC(=O)c1cccnc1NC(=O)c1ccncc1,-16% (inactive),–
CCC(Cc1ccccc1)NS(=O)(=O)c1ccc2c(c1)NC(=O)CS2 (centres undefined),1.55% (inactive),–
CCOC(=O)c1c(S(=O)(=O)Nc2cccc(Cl)c2)c(C)n(C)c1C,-12% (inactive),–
COc1ccc(NC(=O)CCN2C(=O)/C(=C/c3ccc4c(c3)OCO4)SC2=S)cc1,-2.97% (inactive),–
Brc1ccc2ncnc(NCc3cccnc3)c2c1,3.99% (inactive),–
O=C(COC(=O)/C(=C/c1cccs1)c1cccs1)NCc1ccccc1Cl,–,0.631 µM (active)
CCCn1c(=O)c(C(=O)Nc2cc(C)ccn2)c(O)c2ccccc21,-14.8% (inactive),–
Cc1cc(C)cc(NC(=S)NCCc2c[nH]c3ccccc23)c1,–,12.6 µM (active)
CC(C)(C)Cc1nnc(NC(=O)c2cc(-c3ccccc3)nc3ccccc23)s1,–,12.6 µM (active)
CN(C)S(=O)(=O)c1ccc(Oc2ccc(S(=O)(=O)N(C)C)cc2)cc1,–,3.16 µM (active)
Cc1cc(N/N=C\c2ccc(Br)cc2)nc(-n2nc(C)cc2C)n1,–,1.41 µM (active)
Cc1nn(C)cc1C(=O)Nc1ccccc1Br,-0.656% (inactive),–
O=C(CC1C(=O)NCCN1C(=O)c1ccc([N+](=O)[O-])cc1)Nc1cccc(Cl)c1 (centres undefined),-9.4% (inactive),–
O=C(NCC1COc2ccccc2O1)C1(c2ccccc2)CCCC1 (centres undefined),-20.2% (inactive),–
CC(=O)Nc1ccc(S(=O)(=O)NC2Cc3ccccc3C2)cc1,4.49% (inactive),–
COc1cccc(C(=O)N/N=C(\C)c2cccc(NC(=O)c3ccc(F)cc3)c2)c1OC,-3.24% (inactive),–
O=C(CN(c1cc(C(F)(F)F)ccc1Cl)S(=O)(=O)c1ccccc1)NCc1cccnc1,-0.095% (inactive),–
Cc1ccc(S(=O)(=O)N2CCOCC2)cc1C(=O)NCc1ccc(F)cc1,3.52% (inactive),–
O=C(NCCc1ccc(Cl)cc1Cl)c1cc([N+](=O)[O-])c[nH]c1=O,2.24% (inactive),–
Cc1occc1C(=O)NC1CCCN(Cc2ccc(CC(C)C)cc2)C1 (centres undefined),-15.5% (inactive),–

Compound,"activity, negative = inhibition",Potency
Cc1nc(Cl)cc(N/N=C/c2ccccc2)n1,3.13% (inactive),–
CCC(=O)Nc1ccc(C(=O)Nc2ccc3c(c2)C(=O)N(CC2CCCO2)C3=O)cc1 (centres undefined),-24.9% (inactive),–
Cc1cccc(C(=O)c2cccc(C)c2)c1,-10.7% (inactive),–
O=C(CNC(=O)c1ccc(Br)o1)NCC1CCCO1 (centres undefined),1.42% (inactive),–
CCOC(=O)C(C)Sc1nc2ccccc2c(=O)n1CC1CCCCC1 (centres undefined),6.17% (inactive),–
Cc1ccc(-c2ccnc3[nH]n(-c4ccccc4)c(=O)c23)cc1,-8.24% (inactive),–
O=C(c1ccc(Cl)cc1)N1N=C(c2ccccn2)CC1(O)C(F)(F)F (centres undefined),–,4.47 µM (active)
Cc1ccc(OCC(=O)NC(C)c2ccccc2)cc1C (centres undefined),9.83% (inactive),–
Cc1cc(/C=N/NC(=O)c2cccnc2)c(C)n1CC(C)C,-18.2% (inactive),–
COc1cc(C(=O)NCc2nnc(SCC(=O)c3ccc(Cl)cc3)o2)cc(OC)c1OC,-6.58% (inactive),–
Cc1cccc(C)c1NC(=O)N1CC(C)OC(C)C1 (centres undefined),-3.53% (inactive),–
O=C(Cc1cccs1)N/N=C/c1ccc(OCc2ccccc2)cc1,-2.33% (inactive),–
CN(Cc1ccccn1)Cc1nc(-c2ccc(Cl)cc2)no1,-9.46% (inactive),–
COc1ccc(-c2nn(-c3ccccc3)cc2/C=N/Nc2ccccn2)cc1OC,–,8.91 µM (active)
CCn1ccnc1CNC(=O)CC1C(=O)NCCN1CCCc1ccccc1 (centres undefined),-0.0781% (inactive),–
O=C(Nc1cccc(C(F)(F)F)c1)c1cc(Br)cc(Br)c1O,–,4.47 µM (active)
CCc1ccc(S(=O)(=O)Nc2cc3c(cc2N2CCCCC2)n(C)c(=O)c(=O)n3C)cc1,4.34% (inactive),–
O=[N+]([O-])c1ccc(N(CCO)Cc2ccccc2)c([N+](=O)[O-])c1,-0.982% (inactive),–
O=C(/C=C/c1ccc(Cl)cc1)NCCCn1ccnc1,9.13% (inactive),–
COc1cccc(-n2c(=S)[nH]c3c(oc4ccccc43)c2=O)c1,–,11.2 µM (active)
O=C(Nc1cccc(Cl)c1Cl)c1ccccc1NC(=O)C1CC=CCC1C(=O)O (centres undefined),-0.224% (inactive),–
COc1ccc(-n2nc(C(=O)NCC(=O)N3CCN(c4ccccc4OC)CC3)c3ccccc3c2=O)c(OC)c1,-1.24% (inactive),–
CC(C)(C)C(=O)Cn1c(NCCO)nc2ccccc21,-14.2% (inactive),–
Cc1cc(-c2ccc(S(=O)(=O)N3CCN(c4cccc(C(F)(F)F)c4)CC3)s2)on1,-17.3% (inactive),–
Cc1ccc(-c2ccc(=O)n(Cc3ccc(F)cc3Cl)n2)cc1,-19% (inactive),–
Cc1cccc(OC(C)C(=O)N2CCc3ccccc3C2)c1 (centres undefined),-5.71% (inactive),–
O=C(N/N=C/c1ccccn1)c1cccc(NC(=O)c2ccc(Cl)cc2)c1,-1.57% (inactive),–
